Source: PubChem (National Center for Advancing Translational Sciences (NCATS))
Shiga inhibitor = inhibitors of Shiga toxin in Vero cells | Vero cells, Shiga toxin protein synthesis inhibition reporter | inhibition, % at 38.7 µM | 290,000 tested, 9.2% active | AID 2315; in the data active = inhibition mostly above about 28%, no sharp cut-off; inactive = mostly below about 43%; note: 0% is about no effect
AmpC detergent = blocks E. coli AmpC beta-lactamase in detergent assay; AmpC hydrolysis of nitrocefin, absorbance 480 nm, 0.01% Triton; Potency, µM (doses to about 114 µM), for the others: at the top dose activity change, negative = inhibition, most hits filed as inhibitors; 370,000 tested, 0.041% active;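 note: potency is the fitted concentration of half-maximal effect; 0% = no-compound wells and -100% = no-enzyme wells; nearly all actives have a fitted effect of over 25% in size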
Target sequence (P00811 whole entry, looked up): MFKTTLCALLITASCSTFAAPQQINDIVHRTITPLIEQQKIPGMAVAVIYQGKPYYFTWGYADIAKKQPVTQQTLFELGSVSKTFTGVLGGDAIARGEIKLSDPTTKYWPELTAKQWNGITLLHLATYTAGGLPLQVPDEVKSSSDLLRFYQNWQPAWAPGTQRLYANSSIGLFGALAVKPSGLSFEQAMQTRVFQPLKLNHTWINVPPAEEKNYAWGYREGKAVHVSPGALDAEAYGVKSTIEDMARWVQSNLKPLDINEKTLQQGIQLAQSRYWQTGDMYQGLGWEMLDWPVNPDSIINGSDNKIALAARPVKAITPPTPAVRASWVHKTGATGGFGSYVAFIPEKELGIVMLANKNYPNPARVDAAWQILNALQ
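AmpC (5.3 nM in the dispensed reagent) in 20 mM phosphate pH 7.0 with 0.01% (detergent screen) or 0.0001% Triton X-100 was preincubated with compounds for 15 min at room temperature. Nitrocefin was then added from an 800 uM solution, and hydrolysis was followed at 480 nm.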
AmpC inh no detg = inhibitors of E. coli AmpC beta-lactamase without detergent; P00811; 330,000 tested, 0.52% active; AID 485341; AmpC nitrocefin hydrolysis, absorbance 480 nm, 0.0001% Triton; Potency, µM (highest dose often 57.1 µM), for the others: at the top dose activity change, negative = inhibition, hits mostly inhibitors;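 note: potency is the fitted concentration of half-maximal effect; plate controls were no compound for no effect and no enzyme for full effect; nearly all actives have a fitted effect of over 20% in size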
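20 mM phosphate pH 7.0 + 0.01% (detergent screen) or 0.0001% Triton X-100; 5.3 nM AmpC reagent; cpd preinc 15 min RT; nitrocefin (800 uM stock) to start; A480 q20 s × 4 min; Activity was normalised to no-enzyme and no-compound control wells.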
CHX counter = counter-screen for Shiga toxin inhibitors: cycloheximide protein synthesis inhibition; 300,000 tested, 12% active; max response, %; cell reporter, cycloheximide protein synthesis inhibition counterscreen; in the data active = max response mostly above about 13%, no sharp cut-off; inactive = mostly below about 14%; note: read at 38.3 µM for the half of the compounds with a filed dose; 0% is about no effect
NS1 function inh = inhibitors of influenza NS1 protein function; Potency, µM (titrated, usually from 46.1 µM), for the others: top-dose activity, positive = more growth; 270,000 tested, 0.4% active; AID 2326; calls by dose curve; note: potency is the fitted concentration of half-maximal effect; actives are rising curves; nearly all actives have a fitted effect of over 50% in size
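Compounds were scored for reversing the slow growth caused by influenza A NS1 in S. cerevisiae, measured by optical density at 600 nm. Assay medium contained 2% galactose at pH 6.0; NS1-free yeast of the same strain were the positive control.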
Active calls of the source: *; i = inactive; ? = inconclusive; · = not tested or not shown; [ ] = another dose, or the depositor's remark. The sample as a whole holds a higher share of hits than the screen did. Unless noted, calls come from the whole dose curve; as a rule, active = well fitted curve in the direction sought with a large enough effect; inconclusive = small, poorly fitted or top-dose-only effect, or another doubt; inactive = no such curve, though single readings can be large; an effect the other way counts as inactive or inconclusive.

SMILES	Shiga inhibitor	AmpC detergent	AmpC inh no detg	CHX counter	NS1 function inh
COc1ccc(C(=O)Nc2cccc(C(=O)N3CCCC3)c2)cc1	9.2	-1.2%	-4.9%	10.6*	0.0%
Cc1ccc(C(=O)Nc2nc(=O)[nH]s2)cc1	2.4	0.8%	-11.8%	4.8	2.2%
O=C(COc1ccccc1C(=O)Nc1ccccc1)c1ccc(Br)cc1	-14.4	-1.6%	-21.6%	-1.2	0.7%
COc1ccc(OC)c(-c2ccc(C(=O)O)o2)c1	i	·	·	15.8	·
Cc1ccc2oc(Nc3nc(C)cc(C)n3)nc2c1	31.4	-0.2%	-10.4%	10.5*	-2.5%
CCCCc1cc(=O)oc2cc(OCC(=O)Nc3ccccn3)ccc12	97.8*	-14.4%	-24.5%	40.2*	1.6%
CN(C)S(=O)(=O)c1cccc(C(=O)Nc2ccccc2[N+](=O)[O-])c1	51.2*	-6.9%	-27.8%	18.1*	4.1%
O=C(CSc1nnc(-c2ccc(O)cc2)o1)Nc1ccccc1Br	75.7*	3.8%	-9.2%	28.1*	5.2%
CC(C)(C)C(=O)/C=c1\[nH]c(=O)/c(=C\c2ccccc2F)s1	-3.4	-1.5%	-42.6%	7.7	·
NC(N)=Nc1nc2cc([N+](=O)[O-])ccc2o1	27.2	0.1%	-25.9%	15.5*	3.2%
COc1ccc(C2C3=C(N=C4SCC(=O)N42)c2ccccc2CC3)cc1OC (stereo not drawn)	-9.1	?	33.0%	-1.2	9.6%
Cc1ccc(NCc2ccc(C)s2)cc1	66.1*	-3.0%	-25.4%	36.6*	7.3%
Cn1c(-c2csc(-c3ccccc3)n2)n[nH]c1=S	24.9	-6.1%	-29.1%	16.1*	2.7%
COc1ccccc1N1CCN(C(=S)Nc2cccc(C)c2)CC1	52.4	-0.7%	42.8%	32.5*	-0.2%
COC(C(=O)N/N=C(\C)c1ccc(O)cc1)c1ccccc1 (stereo not drawn)	-4.1	?	-12.0%	-0.8	9.7%
c1ccc(-c2ccc(-c3nc(-c4ccncc4)no3)cc2)cc1	82.0	?	-9.8%	34.8*	-0.2%
CCOc1ccc(N2C(=O)CNC2=S)cc1	-11.2	-5.1%	-8.1%	0.5	6.1%
COc1cccc(CNCc2cccn2-c2nnc(N3CCN(c4ccccc4)CC3)s2)c1	·	-0.3%	·	·	·
CCNC(=O)OCc1cn(-c2ccccc2)nn1	30.0	?	-1.7%	14.4	·
Clc1ccc2[nH]c3c(c2c1)CNCC3	-6.3	-5.9%	-16.5%	-5.7	-0.1%
Cc1nc2ccc(NS(=O)(=O)c3ccc(F)c(F)c3)cc2s1	·	3.1%	-28.5%	·	·
COc1ccccc1C(=O)NC(=S)N1CCCc2ccccc21	164.2*	-1.2%	-17.2%	47.9*	26.8%
COc1cccc(NC(=O)COC(=O)COc2ccccc2[N+](=O)[O-])c1	-10.7	-9.7%	-25.2%	-6.7	-36.0%
C(=N\Nc1nc(Nc2ccccc2)nc(N2CCOCC2)n1)/c1c[nH]c2ccccc12	20.1	-6.6%	-8.2%	20.9*	-42.3%
C(=N\Nc1nc2ccccc2[nH]1)/c1cccs1	123.6*	3.4%	-20.4%	69.1*	-99.0%
SMILES	Shiga inhibitor	AmpC detergent	AmpC inh no detg	CHX counter	NS1 function inh
Cc1ccc(C2(C)NC(=O)N(CC(=O)NCc3cccc(Cl)c3)C2=O)cc1 (stereo not drawn)	-19.5	-7.6%	2.0%	-6.4	-0.3%
CC(C)c1ccc(NC(=S)N(C)CCc2ccccn2)cc1	88.1*	-3.4%	0.5%[2.29 µM]	29.6*	-31.4%
Cc1ccc(C(=O)/C=C/Nc2ccc([N+](=O)[O-])cc2Br)cc1	77.0*	?	-9.6%	67.3*	8.4%
CCOc1ccc(NS(=O)(=O)c2ccc(C(=O)N3CCCC(C)C3)cc2)cc1 (stereo not drawn)	·	-13.4%	?	·	·
O=C(O)c1cc(-c2ccc(-c3ccc(-c4cc(C(=O)O)c5cc(Cl)ccc5n4)cc3)cc2)nc2ccc(Cl)cc12	·	·	·	·	8.3%
COc1cccc(/C=C2/C(=O)NN(c3ccc(C)c(C)c3)C2=O)c1	18.8	1.3%	-35.5%	8.5*	?
O=C(O)c1ccc(-c2nc(-c3ccc(Cl)cc3Cl)cs2)cc1	77.1*	?	-21.2%	33.8*	·
CCCNC(=O)CSc1nc2ccccc2nc1Cc1ccc(Cl)cc1	·	-2.0%	·	·	·
CCOC(=O)CC(NC(=O)c1cc2cccc(OC)c2oc1=O)c1ccc(OC)cc1 (stereo not drawn)	101.7*	-1.9%	101.9%	43.9*	-9.1%
Cc1occc1C(=O)Nc1ccc2c(c1)CCC2	103.2*	?	-20.0%	48.5*	-93.1%
CCc1ccc(-c2nc(-c3ccncc3)no2)cc1	85.4*	-15.4%	2.8%	41.8*	-45.3%
CN(C(=O)c1cnccn1)c1nnc(-c2cnccn2)s1	-10.4	?	-7.2%	-6.7	4.4%
CC(=O)c1cccc(NC(=O)CSCc2ccc(Br)cc2)c1	-3.7	-12.4%	-26.5%	-1.5	-5.2%
CSCC[C@H](NC(=O)Cc1c(C)c2c(cc(C)c3c(C)coc32)oc1=O)C(=O)O	2.7	-4.8%	-14.3%	-1.5	8.4%
O=C(c1ccc2c(c1)OCO2)N1CCCC1	47.7	-0.2%	14.5%	8.7	-10.1%
Nc1nnc(CSCc2ccccc2Cl)s1	8.1	8.8%	-22.1%	7.8	2.5%
O=C(CSc1nnc(-c2ccccc2Cl)o1)Nc1ccc2c(c1)OCCO2	12.7	?	-20.0%	13.8	-3.3%
COc1ccc2cc(C(N)=O)c(=Nc3ccc(C)cc3)oc2c1	4.3	-12.2%	-17.2%	10.1	·
Cc1ccc(N2CC(NC(=O)c3cc4ccccc4o3)CC2=O)cc1 (stereo not drawn)	·	-0.8%	·	·	·
O=C(NC(=O)c1cc([N+](=O)[O-])ccc1Cl)C1=C(N2CCCC2)COC1=O	·	·	-2.7%	·	·
O=C(Cc1ccccc1)NNC(=O)c1ccccc1C(=O)O	26.9	-0.6%	-27.6%	14.9*	2.7%
Cc1cc(/C=C2\SC(=S)NC2=O)c(C)n1-c1cccc(O)c1	64.5*	6.4%	17.8µM*	40.9*	-4.4%
O=C(N/N=C/c1ccc(F)cc1)c1cc(-c2ccco2)nc2ccccc12	13.9	-11.0%	-54.2%	-1.7	-3.8%
COc1ccc(NC(=O)c2ccc(C)cc2)c[n+]1[O-]	31.8	5.2%	-8.8%	11.7*	2.0%
Cc1ccc(C(=O)O/N=C(\N)c2ccccn2)cc1C	-12.2	-10.4%	-15.3%	-3.6	-21.8%
COc1cc(/C=N/Nc2nn3cnnc3c3ccccc23)ccc1O	-1.5	0.3%	-23.6%	1.7	14.5%
CCOC(=O)c1ccc(N/C=C/C(=O)C(C)(C)C)cc1	90.1*	-1.9%	-22.6%	50.5*	0.9%
COc1cccc(OC)c1C(=O)Nc1cccc2c1CCCC2	·	?	-12.1%	1.3	-46.6%
Cc1ccc(-c2nnc(SCc3cccc(C#N)c3)o2)cc1	·	-1.1%	·	·	·
O=C(NC1CC(=O)N(c2ccc(F)cc2)C1)c1ccco1 (stereo not drawn)	·	4.9%	·	·	·
